In assay [1] the target is Mitogen-activated protein kinase 10 (Mus musculus) (UniProt Q61831). In words: JNK3 AlphaScreen Assay (AID 530; active = well fitted curve in either direction with a large enough effect, not every such curve was filed as active;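 note: kinase came from lysate of stimulated human HepG2 cells; signal reports phosphorylation of biotinylated GST-cJun 1-79 at Ser73 with 10 µM ATP; series mostly up to about 57 µM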). In short, it runs like this: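 Kinase buffer: 20 mM Tris-HCl pH 7.6, 10 mM MgCl2, 1 mM DTT, 0.1 mM Na3VO4, 0.01% Tween-20; ATP 10 uM. Substrate biotin-GST-cJun(1-79), enzyme from activated HepG2 lysates. Detection by Ser73 phospho-antibody AlphaScreen.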
For assay [2], the target named is 3',5'-cyclic-AMP phosphodiesterase 4B (Homo sapiens) (UniProt Q07343). The assay is described as follows: qHTS Assay for Inhibitors of PDE-IV (AID 607). In short, it runs like this: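 The readout is membrane depolarisation from a cAMP-sensing CNG channel, detected with a potential dye at ex 535/em 590. Cells were HEK293-derived (endogenous PDE-IV) at 1000 cells/well, titrated up to 22.9 uM final.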

Assay [3] addresses Cytochrome P450 2C9 (Homo sapiens) (UniProt P11712). In words: qHTS Assay for Inhibitors and Substrates of Cytochrome P450 2C9 (AID 883; active = well fitted curve in the direction sought with a large enough effect; an effect the other way counts as inactive or inconclusive; note: potency is the fitted concentration of half-maximal effect; nearly all actives have a fitted effect of over 60% in size). Put shortly: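 Turnover of Luciferin-H (100uM, KM) by 10nM human CYP2C9 was measured over 60 min at 37C with NADPH regeneration; inhibitors and some substrates reduce luminescence. Data normalized to sulphaphenazole 57uM.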
Assay [4] addresses Cytochrome P450 3A4 (Homo sapiens) (UniProt P08684). In words: qHTS Assay for Inhibitors and Substrates of Cytochrome P450 3A4 (AID 884; active = well fitted curve in the direction sought with a large enough effect; an effect the other way counts as inactive or inconclusive; note: potency is the fitted concentration of half-maximal effect; nearly all actives have a fitted effect of over 50% in size). Put shortly:
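Luminescent readout of luciferin produced by CYP3A4 (20 nM) dealkylation of Luciferin-PPXE, 25 uM (its KM). NADPH-driven reaction ran 60 min at RT after 10 min compound preincubation; data scaled to 57 uM ketoconazole as 100% inhibition.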

In assay [5] the target is Cytochrome P450 2C19 (Homo sapiens) (UniProt P33261). The assay is described as follows: qHTS Assay for Inhibitors and Substrates of Cytochrome P450 2C19 (AID 899; active = well fitted curve in the direction sought with a large enough effect; an effect the other way counts as inactive or inconclusive; note: potency is the fitted concentration of half-maximal effect; nearly all actives have a fitted effect of over 60% in size). In short, it runs like this: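 Reactions contain 5nM enzyme, 10uM Luciferin-H EGE (KM) and 50mM KPO4; compound preincubates 10 min at 37C, NADPH regeneration starts turnover for 60 min. Luminescence after detection reagent gives activity.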

Assay [6] has as its target Cytochrome P450 3A4 (Homo sapiens) (UniProt P08684). The assay is described as follows: qHTS Assay for Activators of Cytochrome P450 3A4 (AID 885; active = well fitted curve in the direction sought with a large enough effect; an effect the other way counts as inactive or inconclusive; note: nearly all actives have a fitted effect of over 65% in size). In short, it runs like this:
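Activators are scored by enhanced luminescence from CYP3A4 conversion of luciferin-PPXE (25uM, equal to KM) to luciferin, after 60 min at RT with an NADPH-regenerating system.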

Inconclusive results are not listed. Calls of active or inactive are those of the source. Unless noted, calls come from the whole dose curve; as a rule, active = well fitted activation curve with a large enough effect in the main read-out, with a control signal flat (not every such curve was filed as active); inconclusive = small, poorly fitted or top-dose-only effect, or effect the other way, or a change in a side signal; inactive = flat fitted curve, though single readings scatter.

Cytochrome P450 3A4 (Homo sapiens), sequence (P08684 whole entry, looked up): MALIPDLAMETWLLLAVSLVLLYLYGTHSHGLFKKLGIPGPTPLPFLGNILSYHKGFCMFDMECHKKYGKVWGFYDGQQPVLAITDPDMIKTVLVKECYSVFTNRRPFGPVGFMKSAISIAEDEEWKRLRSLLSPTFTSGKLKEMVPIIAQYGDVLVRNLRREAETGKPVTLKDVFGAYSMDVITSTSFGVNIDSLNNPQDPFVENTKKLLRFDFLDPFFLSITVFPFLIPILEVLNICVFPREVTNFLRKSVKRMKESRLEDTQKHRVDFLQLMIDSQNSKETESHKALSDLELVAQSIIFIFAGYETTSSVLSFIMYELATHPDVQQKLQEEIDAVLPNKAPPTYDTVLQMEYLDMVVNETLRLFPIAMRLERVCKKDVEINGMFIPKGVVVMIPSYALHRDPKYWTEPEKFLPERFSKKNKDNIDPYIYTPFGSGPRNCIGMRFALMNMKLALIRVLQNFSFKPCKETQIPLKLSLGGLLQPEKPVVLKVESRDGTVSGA
3',5'-cyclic-AMP phosphodiesterase 4B (Homo sapiens), sequence (Q07343 whole entry, looked up): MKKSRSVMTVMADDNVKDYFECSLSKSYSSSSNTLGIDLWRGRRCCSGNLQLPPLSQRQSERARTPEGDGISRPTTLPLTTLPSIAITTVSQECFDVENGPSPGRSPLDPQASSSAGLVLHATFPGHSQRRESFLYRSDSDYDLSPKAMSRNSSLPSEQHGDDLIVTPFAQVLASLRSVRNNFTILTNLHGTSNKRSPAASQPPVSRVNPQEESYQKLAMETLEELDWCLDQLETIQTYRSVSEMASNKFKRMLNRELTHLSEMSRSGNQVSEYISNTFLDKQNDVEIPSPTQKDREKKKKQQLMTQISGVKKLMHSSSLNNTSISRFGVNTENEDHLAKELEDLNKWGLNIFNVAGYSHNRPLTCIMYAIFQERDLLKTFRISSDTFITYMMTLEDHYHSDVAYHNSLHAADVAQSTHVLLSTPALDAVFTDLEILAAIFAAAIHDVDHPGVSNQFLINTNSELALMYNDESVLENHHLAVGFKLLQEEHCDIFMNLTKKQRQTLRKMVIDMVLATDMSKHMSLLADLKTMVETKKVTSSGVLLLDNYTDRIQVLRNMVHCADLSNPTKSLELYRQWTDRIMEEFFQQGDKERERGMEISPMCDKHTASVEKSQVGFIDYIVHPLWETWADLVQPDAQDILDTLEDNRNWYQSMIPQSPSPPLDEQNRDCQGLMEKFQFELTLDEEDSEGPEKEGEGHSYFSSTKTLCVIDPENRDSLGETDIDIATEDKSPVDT
Cytochrome P450 2C9 (Homo sapiens), sequence (P11712 whole entry, looked up): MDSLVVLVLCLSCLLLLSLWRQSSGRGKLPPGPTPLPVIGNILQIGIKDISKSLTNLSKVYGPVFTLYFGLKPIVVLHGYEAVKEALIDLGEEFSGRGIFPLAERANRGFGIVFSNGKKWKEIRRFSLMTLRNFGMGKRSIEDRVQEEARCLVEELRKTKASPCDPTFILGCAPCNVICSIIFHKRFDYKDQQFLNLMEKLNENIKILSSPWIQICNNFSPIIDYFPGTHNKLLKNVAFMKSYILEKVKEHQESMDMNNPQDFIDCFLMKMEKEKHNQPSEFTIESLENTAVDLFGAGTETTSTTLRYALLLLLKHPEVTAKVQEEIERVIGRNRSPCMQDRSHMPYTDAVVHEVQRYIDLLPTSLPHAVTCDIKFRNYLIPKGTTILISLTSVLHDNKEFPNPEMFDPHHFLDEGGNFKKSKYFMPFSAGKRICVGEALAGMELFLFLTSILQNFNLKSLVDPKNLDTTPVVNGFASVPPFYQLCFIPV
Cytochrome P450 2C19 (Homo sapiens), sequence (P33261 whole entry, looked up): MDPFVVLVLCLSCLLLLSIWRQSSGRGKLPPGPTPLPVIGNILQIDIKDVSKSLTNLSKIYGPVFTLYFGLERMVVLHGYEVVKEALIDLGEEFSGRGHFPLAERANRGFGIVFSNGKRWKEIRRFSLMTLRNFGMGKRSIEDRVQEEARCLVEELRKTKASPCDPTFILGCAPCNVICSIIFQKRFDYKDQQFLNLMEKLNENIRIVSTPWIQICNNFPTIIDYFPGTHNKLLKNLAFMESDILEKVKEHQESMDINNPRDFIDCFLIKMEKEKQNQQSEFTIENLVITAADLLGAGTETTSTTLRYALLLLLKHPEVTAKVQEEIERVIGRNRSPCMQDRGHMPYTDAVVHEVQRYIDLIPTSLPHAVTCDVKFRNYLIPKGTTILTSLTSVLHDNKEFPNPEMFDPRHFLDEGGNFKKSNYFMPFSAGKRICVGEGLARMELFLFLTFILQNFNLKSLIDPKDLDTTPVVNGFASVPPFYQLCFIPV

On to `COC(=O)[C@@]1(Cc2ccc(F)cc2)[C@H]2c3cc(C(=O)N4CCCC4)n(C[C@H](O)CO)c3C[C@H]2CN1C(=O)c1ccccc1`, for which the result in assay [1] and in assay [2] was inactive.
Regarding `COC(=O)[C@@]1(Cc2ccccc2)[C@H]2c3cc(C(=O)N4CCCC4)[nH]c3C[C@H]2CN1C(=O)c1ccccc1`, the result in assay [1] and in assay [2] was inactive. Besides, the Potency in assay [3] was 794 nM (active); in assay [4], 2510 nM (active); in assay [5] it was 501 nM (active).
As to `COC(=O)[C@@]1(Cc2ccc(OC)cc2)[C@H]2c3cc(C(=O)N(C)C)n(Cc4ccc(OC)c(OC)c4)c3C[C@H]2CN1C(=O)c1ccccc1`, the result in assay [1] and in assay [2] was inactive.
Regarding `COC(=O)[C@@]1(Cc2ccc(F)cc2)[C@H]2c3cc(C(=O)N4CCCC4)n(CCc4c[nH]c5cc(F)ccc45)c3C[C@H]2CN1C(=O)c1ccccc1`, the outcome in assay [1] and in assay [2] was inactive.
`CC(C)=C1C(=O)C(c2ccccc2)=C2CN3C(=O)N(CCc4ccccc4)C(=O)[C@]3(Cc3ccc(C(F)(F)F)cc3)[C@H]21`: the outcome in assay [1] and in assay [2] was inactive.
For the compound `COC(=O)[C@@]1(Cc2ccc(OC)cc2)[C@H]2c3cc(C(=O)N4CCCC4)n(CCc4ccc(O)c(O)c4)c3C[C@H]2CN1C(=O)c1ccccc1`, the outcome in assay [1] and in assay [2] was inactive.
Turning to `COC(=O)[C@@]1(Cc2ccc(OC)cc2)[C@H]2c3cc(C(=O)N4CCCC4)n(Cc4cc(C)n(C)n4)c3C[C@H]2CN1C(=O)c1ccccc1`, the outcome in assay [1] and in assay [2] was inactive.
Regarding `COC(=O)[C@@]1(Cc2ccc(F)cc2)[C@H]2c3cc(C(=O)N(C)C)n(CCc4ccccn4)c3C[C@H]2CN1C(=O)c1ccccc1`, the call in assay [1] and in assay [2] was inactive.
Turning to `COC(=O)[C@@H]1C[C@H]1[C@@H](NS(=O)(=O)c1ccccc1)c1ccccc1`, the call in assay [1] and in assay [2] was inactive.
Take `C[C@@H](C(=O)Nc1ccc2ccccc2c1)[C@@H]1C[C@@]1(C)[C@@H](NC(=O)c1cccnc1)c1ccccc1`: the call in assay [1] and in assay [2] was inactive.
For `COC(=O)[C@@H]1C[C@H]1[C@@H](N)c1ccccc1`, the result in assay [1] and in assay [2] was inactive.
As to `Cc1cc(C(=O)N[C@H](c2ccccc2)[C@@]2(C)C[C@@H]2[C@@H](C)C(=O)Nc2ccc3ccccc3c2)no1`, the result in assay [1] and in assay [2] was inactive.
For `COC(=O)[C@@]1(Cc2ccccc2)[C@H]2c3cc(C(=O)N(C)C)n(Cc4ccccn4)c3C[C@H]2CN1C(=O)c1ccccc1`, the outcome in assay [1] and in assay [2] was inactive.
On to `COC(=O)[C@@]1(Cc2ccc(OC)cc2)[C@H]2c3cc(C(=O)N4CCCC4)n(Cc4ccc(O)c(OC)c4)c3C[C@H]2CN1C(=O)c1ccccc1`, for which the call in assay [1] and in assay [2] was inactive.
For `COC(=O)[C@@]1(Cc2ccccc2)[C@H]2c3cc(C(=O)N(C)C)n(Cc4cc(F)c(F)c(F)c4)c3C[C@H]2CN1C(=O)c1ccccc1`, the call in assay [1] and in assay [2] was inactive.
With `COC(=O)[C@@]1(Cc2ccc(OC)cc2)[C@H]2c3cc(C(=O)N4CCCC4)n(CCN4CNCC4=O)c3C[C@H]2CN1C(=O)c1ccccc1`, the outcome in assay [1] and in assay [2] was inactive.
Turning to `O=C(N[C@@H](c1ccccc1)[C@@H]1C[C@H]1C(=O)NCc1ccccc1)OCc1ccccc1`, the compound was called inactive in assay [1] and in assay [2].
Take `COC(=O)[C@@]1(Cc2ccc(OC)cc2)[C@H]2c3cc(C(=O)N4CCCC4)n(CCO)c3C[C@H]2CN1C(=O)c1ccccc1`: the compound was classed as inactive in assay [1] and in assay [2].
`Cc1ccc(CNC(=O)[C@H](C)[C@@H]2C[C@@]2(C)[C@@H](NC(=O)OCc2ccccc2)c2ccccc2)c(F)c1F`: the result in assay [1] and in assay [2] was inactive.
On to `COC(=O)[C@@]1(Cc2ccc(OC)cc2)[C@H]2c3cc(C(=O)N4CCCC4)n(CCc4c[nH]c5ccccc45)c3C[C@H]2CN1C(=O)c1ccccc1`, for which the result in assay [1] and in assay [2] was inactive.
Turning to `Cc1ccc(CNC(=O)[C@H]2C[C@@H]2[C@H](NP(=O)(c2ccccc2)c2ccccc2)c2ccccc2)o1`, the outcome in assay [1] and in assay [2] was inactive.
For the compound `COC(=O)[C@@]1(Cc2ccc(OC)cc2)[C@H]2c3cc(C(=O)N(C)C)n(Cc4cc(C)n(C)n4)c3C[C@H]2CN1C(=O)c1ccccc1`, the compound was called inactive in assay [1] and in assay [2].
For the compound `COC(=O)[C@@]1(Cc2ccc(OC)cc2)[C@H]2c3cc(C(=O)N4CCCC4)n(Cc4ccc(C)c(F)c4F)c3C[C@H]2CN1C(=O)c1ccccc1`, the result in assay [1] and in assay [2] was inactive.
Regarding `C=C(CC1([C@@H](NP(=O)(c2ccccc2)c2ccccc2)[C@H]2C[C@@H]2CCCC)CC1)c1ccccc1`, the result in assay [1] and in assay [2] was inactive. Besides, the Potency in assay [4] is 1580 nM (active). The Potency result in assay [6] is “inactive”.
On to `CS(=O)(=O)c1ccc(CNC(=O)[C@H]2C[C@@H]2[C@H](NP(=O)(c2ccccc2)c2ccccc2)c2ccccc2)cc1`, for which the outcome in assay [1] and in assay [2] was inactive.
As to `C[C@@H](C(=O)NCC1CC1)[C@@H]1C[C@@]1(C)[C@@H](NC(=O)OCc1ccccc1)c1ccccc1`, the result in assay [1] and in assay [2] was inactive.
Take `COC(=O)[C@@]1(Cc2ccc(OC)cc2)[C@H]2c3cc(C(=O)N(C)C)n(Cc4nc5ccccc5[nH]4)c3C[C@H]2CN1C(=O)c1ccccc1`: the compound was called inactive in assay [1] and in assay [2].
As to `COC(=O)[C@@]1(Cc2ccc(F)cc2)[C@H]2c3cc(C(=O)N(C)C)n(Cc4ccc(OC(F)(F)F)cc4)c3C[C@H]2CN1C(=O)c1ccccc1`, the call in assay [1] and in assay [2] was inactive.

The record behind these values is PubChem BioAssay (NCATS).
